Some test systems named below: SR leukemia; RPMI-8226 leukemia; OVCAR-8 ovarian; OVCAR-5 ovarian; OVCAR-4 ovarian; SK-OV-3 ovarian; IGROV1 ovarian; OVCAR-3 ovarian; HS 578T breast; NCI/ADR-RES ovarian; T-47D breast; BT-549 breast; MDA-MB-435 melanoma; SW-620 colon; MCF7 breast; HCT-116 colon; HCC-2998 colon; KM12 colon.
Assay in all cases: NCI-60 one-dose screen, 48 h (100 = growth as untreated, 0 = no growth, -100 = all killed)
Details in all cases: 10 µM unless noted

This is part of a sample that, as a whole, favours compounds with a hit. Of some 83,000 tested, about 20% had one in any assay.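 Negative percent growth values reflect cell death: -40 means 40% of the cells present at the start died, and -100 means all died.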 Values without a mark were called inactive. Active and inactive are the calls of the source. How the source made its calls: active means growth percent below 10; inactive means the rest.

Take `O=C1C[C@@H](c2ccccc2)Oc2c(Cc3ccccc3O)c(O)c(Cc3cc(Cc4cc(Cc5ccccc5O)ccc4O)ccc3O)c(O)c21`: the growth in the assay with SR leukemia was 99.5%; with RPMI-8226 leukemia it was 88%; with OVCAR-8 ovarian, 97.2%; with OVCAR-5 ovarian, 107%; in the assay with OVCAR-4 ovarian, 99.6%; in the assay on SK-OV-3 ovarian it was 103%. Also, the growth with IGROV1 ovarian is 82.6%; with OVCAR-3 ovarian, 96.4%; in the assay on HS 578T breast, 85.4%; in the assay on NCI/ADR-RES ovarian, 106%; in the assay on T-47D breast, 94%; in the assay with BT-549 breast, 104%. Moreover, the growth is 93.8% in the assay with MDA-MB-435 melanoma; 99.3% in the assay with SW-620 colon; 92.2% in the assay on MCF7 breast; 96.7% in the assay with HCT-116 colon; 106% in the assay with HCC-2998 colon; 92.8% in the assay with KM12 colon.

For `C#CCOc1ccc(C(Nc2ccc(Cl)cc2)c2nnnn2C2CCCCC2)cc1` (centres undefined), the growth in the assay on SR leukemia is 81%; with RPMI-8226 leukemia, 76.9%; in the assay with OVCAR-8 ovarian, 93.5%; in the assay with OVCAR-5 ovarian, 85.5%; in the assay with OVCAR-4 ovarian, 82.6%; with SK-OV-3 ovarian, 98.2%. The growth in the assay with IGROV1 ovarian is 84.3%; with OVCAR-3 ovarian, 101%; in the assay on HS 578T breast, 79.9%; in the assay with NCI/ADR-RES ovarian, 76.6%; in the assay with T-47D breast, 74.4%; with BT-549 breast, 85.7%. The growth with MDA-MB-435 melanoma was 98%; in the assay with SW-620 colon, 94.2%; with MCF7 breast, 75.5%; with HCT-116 colon, 61.4%; in the assay on HCC-2998 colon it was 98.7%; in the assay with KM12 colon, 95.9%.

On to `COc1cc2cc(Oc3ccc(NC(=O)Nc4cccc(C(F)(F)F)c4)cc3)c(C)nc2cc1OCCN(C)C`, for which the growth in the assay on SR leukemia is 26.1%; with RPMI-8226 leukemia it was 92.3%; with OVCAR-8 ovarian, 97.9%; with OVCAR-5 ovarian it was 108%; in the assay on OVCAR-4 ovarian, 92.9%; in the assay on SK-OV-3 ovarian, 107%. The growth was 102% with IGROV1 ovarian; 122% in the assay with OVCAR-3 ovarian; 112% in the assay on HS 578T breast; 93.9% in the assay on NCI/ADR-RES ovarian; 91.8% with T-47D breast; 119% in the assay on BT-549 breast. Moreover, the growth was 96.6% with MDA-MB-435 melanoma; 111% with SW-620 colon; 69.2% in the assay with MCF7 breast; 82.8% with HCT-116 colon; 105% in the assay with HCC-2998 colon; 98.2% with KM12 colon.

As to `CN(c1ccc(F)cc1)S(=O)(=O)c1ccc(-c2cnc(C3CC3)o2)cc1`, the growth with SR leukemia is 20.1%; in the assay on RPMI-8226 leukemia, 14.1%; with OVCAR-8 ovarian it was 38.8%; in the assay with OVCAR-5 ovarian it was 49.5%; in the assay with OVCAR-4 ovarian it was 70.4%; in the assay with SK-OV-3 ovarian it was 72.1%. The growth in the assay on IGROV1 ovarian is 27.5%; in the assay with OVCAR-3 ovarian it was 6.57% (active); in the assay on HS 578T breast it was 37.4%; with NCI/ADR-RES ovarian, 9.11% (active); in the assay on T-47D breast, 54.1%; with BT-549 breast, 46.2%. Further, the growth in the assay with MDA-MB-435 melanoma is -26.2% (active); in the assay on SW-620 colon, 32.9%; in the assay with MCF7 breast, 23.7%; in the assay with HCT-116 colon, 18.7%; in the assay with HCC-2998 colon, 22.3%; in the assay on KM12 colon, 18.5%.

As to `CCOC(=O)C1=C(C)N=C2Sc3ccccc3N2C1c1ccccc1` (centres undefined), the growth in the assay with SR leukemia was 83.8%; in the assay on RPMI-8226 leukemia, 73.4%; in the assay with OVCAR-8 ovarian, 96.6%; in the assay with OVCAR-5 ovarian, 102%; in the assay on OVCAR-4 ovarian, 91.9%; in the assay with SK-OV-3 ovarian it was 125%. For the same molecule, the growth is 77.3% in the assay with IGROV1 ovarian; 98.4% with OVCAR-3 ovarian; 93.5% in the assay on HS 578T breast; 82.3% in the assay on NCI/ADR-RES ovarian; 76.6% in the assay with T-47D breast; 92.2% with BT-549 breast. Besides, the growth in the assay with MDA-MB-435 melanoma was 102%; in the assay with SW-620 colon it was 92.2%; with MCF7 breast it was 106%; with HCT-116 colon it was 65%; in the assay with HCC-2998 colon it was 97.1%; in the assay with KM12 colon it was 93.9%.

As to `O=C(CSc1nnc(-c2cccs2)n1-c1ccccc1)Nc1ccc(F)cc1`, the growth in the assay on SR leukemia is 71.6%; in the assay with RPMI-8226 leukemia it was 105%; with OVCAR-8 ovarian, 93.5%; in the assay with OVCAR-5 ovarian it was 97.3%; with OVCAR-4 ovarian it was 96.4%; with SK-OV-3 ovarian, 82.5%. In addition, the growth in the assay on IGROV1 ovarian is 95.4%; with OVCAR-3 ovarian, 111%; in the assay with HS 578T breast it was 91.8%; with NCI/ADR-RES ovarian it was 90.7%; in the assay with T-47D breast, 84.7%; in the assay with BT-549 breast it was 99.3%. The growth was 80.8% in the assay with MDA-MB-435 melanoma; 97.2% in the assay on SW-620 colon; 91.9% with MCF7 breast; 86.3% in the assay on HCT-116 colon; 125% in the assay on HCC-2998 colon; 94.1% with KM12 colon.

For `COc1c([C@@H](CC(C)C)OC(C)=O)ccc2c1C(=O)OCc1cc(C)cc(O)c1O2`, the growth in the assay with SR leukemia was 19.1%; with RPMI-8226 leukemia it was 27.6%; with OVCAR-8 ovarian, 21.2%; in the assay with OVCAR-5 ovarian, 69.4%; in the assay with OVCAR-4 ovarian it was 25.9%; in the assay on SK-OV-3 ovarian, 24.3%. Also, the growth with IGROV1 ovarian was 44%; in the assay with OVCAR-3 ovarian, 43%; with HS 578T breast, 45.9%; with NCI/ADR-RES ovarian, 12.6%; in the assay with T-47D breast it was 17.4%; in the assay on BT-549 breast, 31.3%. Besides, the growth with MDA-MB-435 melanoma is 30%; with SW-620 colon, 20%; in the assay on MCF7 breast it was 18.4%; in the assay with HCT-116 colon it was 12.3%; with HCC-2998 colon, 35%; with KM12 colon, 30.7%.

Regarding `CC(C)N=C(N/C(N)=N/c1nc2ccccc2s1)NC(C)C`, the growth was 49.5% in the assay with SR leukemia; 42.7% in the assay on RPMI-8226 leukemia; 67.2% with OVCAR-8 ovarian; 60.8% in the assay on OVCAR-5 ovarian; 93.6% in the assay on OVCAR-4 ovarian; 83.4% with SK-OV-3 ovarian. In addition, the growth with IGROV1 ovarian is 39.6%; in the assay on OVCAR-3 ovarian it was 104%; in the assay on HS 578T breast, 75.9%; in the assay on NCI/ADR-RES ovarian, 63.7%; with T-47D breast, 58.4%; with BT-549 breast, 70%. The growth was 35.9% in the assay on MDA-MB-435 melanoma; 33.3% in the assay with SW-620 colon; 43.2% with MCF7 breast; 17.7% in the assay on HCT-116 colon; 76.9% with HCC-2998 colon; 65.9% in the assay with KM12 colon.

The record behind these values is PubChem BioAssay (NCI).
